Consider 2 sequences from publication PMC7862700, “An all-to-all approach to the identification of sequence-specific readers for epigenetic DNA modifications on cytosine”.

Holding throughout (assay): DAPPL (digital affinity profiling via proximity ligation, sequencing); 10 mM Tris-HCl pH 7.5, 50 mM NaCl, 1 mM DTT, 4% glycerol, room temperature, 30 min; GST-TFs on glutathione beads, 16-mer random dsDNA library, 0.1% formaldehyde crosslink after washing; high values mean tight binding
Conditions in all cases: protein: recombinant; tags: N-terminal GST; dsDNA, one strand shown

The target of one test is T1, FLI1 (Homo sapiens, UniProt Q01543 1-452).
T1 sequence: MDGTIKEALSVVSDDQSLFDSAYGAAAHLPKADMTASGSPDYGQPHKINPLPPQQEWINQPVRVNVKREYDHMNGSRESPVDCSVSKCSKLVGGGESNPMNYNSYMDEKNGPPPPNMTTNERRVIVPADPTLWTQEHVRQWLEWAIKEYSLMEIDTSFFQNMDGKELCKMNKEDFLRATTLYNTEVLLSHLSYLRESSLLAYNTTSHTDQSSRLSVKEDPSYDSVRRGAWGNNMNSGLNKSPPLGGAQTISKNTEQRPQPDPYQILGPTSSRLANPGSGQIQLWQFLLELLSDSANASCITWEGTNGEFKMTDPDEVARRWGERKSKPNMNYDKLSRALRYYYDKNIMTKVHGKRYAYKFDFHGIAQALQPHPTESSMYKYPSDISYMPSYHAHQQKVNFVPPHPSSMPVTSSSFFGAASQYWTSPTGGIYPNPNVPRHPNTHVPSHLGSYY
The method in brief: (§1)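 The binding signal reported is, for every hexamer, its read frequency for a factor over its read frequency for the tag-only sample. Reads came from pools of yeast-expressed, GST-fused human transcription factors on glutathione beads, barcoded with DNA and mixed with that sample, which were incubated with 200 nmole of a random double-stranded 16-mer DNA library in Tris/NaCl/DTT/glycerol buffer at room temperature for 30 min. After washing, the pools were crosslinked with 0.1% formaldehyde, proximity-ligated with BsaI/T4 ligase for 1 h at 37 °C, PCR-amplified and sequenced on an Illumina NextSeq500.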

The target in the next test is T2, ELK1 (Homo sapiens, UniProt P19419 1-428).
T2 sequence: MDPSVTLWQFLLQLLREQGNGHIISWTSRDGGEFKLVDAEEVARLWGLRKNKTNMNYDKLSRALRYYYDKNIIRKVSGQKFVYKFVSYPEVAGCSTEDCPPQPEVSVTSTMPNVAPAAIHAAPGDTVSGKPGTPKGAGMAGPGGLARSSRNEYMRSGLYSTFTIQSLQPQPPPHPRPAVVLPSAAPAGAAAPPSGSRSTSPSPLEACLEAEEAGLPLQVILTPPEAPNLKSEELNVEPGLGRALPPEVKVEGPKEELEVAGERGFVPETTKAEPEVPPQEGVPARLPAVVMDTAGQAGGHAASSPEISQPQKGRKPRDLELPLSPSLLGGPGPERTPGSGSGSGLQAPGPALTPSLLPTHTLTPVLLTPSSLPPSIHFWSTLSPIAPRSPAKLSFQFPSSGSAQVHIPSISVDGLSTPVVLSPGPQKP
The method in brief:
as §1

The target in another test is T3, GABPA (Homo sapiens, UniProt Q06546 1-454).
T3 sequence: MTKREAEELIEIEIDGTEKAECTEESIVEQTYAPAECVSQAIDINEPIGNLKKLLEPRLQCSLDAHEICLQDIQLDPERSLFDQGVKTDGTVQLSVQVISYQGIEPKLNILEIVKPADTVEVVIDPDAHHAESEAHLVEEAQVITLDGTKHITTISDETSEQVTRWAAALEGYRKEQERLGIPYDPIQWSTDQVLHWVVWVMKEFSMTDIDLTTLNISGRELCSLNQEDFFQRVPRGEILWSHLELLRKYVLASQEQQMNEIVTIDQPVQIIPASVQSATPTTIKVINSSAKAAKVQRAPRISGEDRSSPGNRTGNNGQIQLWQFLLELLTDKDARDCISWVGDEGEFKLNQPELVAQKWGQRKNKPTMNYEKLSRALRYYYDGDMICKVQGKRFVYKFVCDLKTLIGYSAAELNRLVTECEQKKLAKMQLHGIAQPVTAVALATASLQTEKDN
The essentials:
as §1

In the next test the target is T4, ERG (Homo sapiens, UniProt P11308 1-479).
T4 sequence: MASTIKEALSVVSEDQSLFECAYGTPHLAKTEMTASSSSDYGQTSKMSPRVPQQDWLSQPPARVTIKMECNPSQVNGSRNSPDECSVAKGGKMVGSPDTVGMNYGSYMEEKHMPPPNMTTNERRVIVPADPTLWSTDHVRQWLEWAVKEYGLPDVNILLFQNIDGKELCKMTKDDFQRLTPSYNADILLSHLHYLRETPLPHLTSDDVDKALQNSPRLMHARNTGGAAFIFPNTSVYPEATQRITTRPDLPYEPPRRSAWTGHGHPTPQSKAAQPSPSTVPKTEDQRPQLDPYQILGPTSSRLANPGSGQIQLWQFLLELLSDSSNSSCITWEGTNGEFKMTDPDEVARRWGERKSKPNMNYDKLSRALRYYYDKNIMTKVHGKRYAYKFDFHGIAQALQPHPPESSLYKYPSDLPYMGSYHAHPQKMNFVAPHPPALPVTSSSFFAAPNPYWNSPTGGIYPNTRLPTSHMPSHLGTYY
The method in brief: as §1

A further test concerns the target ELF1 (Homo sapiens, UniProt P32519 1-619). The method in brief: as §1
A further test concerns the target T5, EHF (Homo sapiens, UniProt Q9NZC4 1-300).
T5 sequence: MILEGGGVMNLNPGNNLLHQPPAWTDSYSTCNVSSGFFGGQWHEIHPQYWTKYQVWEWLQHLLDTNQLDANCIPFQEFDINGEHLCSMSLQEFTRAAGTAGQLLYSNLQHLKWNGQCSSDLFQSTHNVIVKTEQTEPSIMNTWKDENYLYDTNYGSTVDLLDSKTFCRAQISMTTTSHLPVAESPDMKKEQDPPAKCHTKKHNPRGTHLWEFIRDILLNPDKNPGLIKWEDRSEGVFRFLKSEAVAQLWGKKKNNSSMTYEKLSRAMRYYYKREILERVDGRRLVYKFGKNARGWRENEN
The essentials:
as §1

The target in a further test is SPI1 (Homo sapiens, UniProt P17947 1-270). The method in brief: as §1
The next test addresses SPIB (Homo sapiens, UniProt Q01892 1-262). The essentials:
as §1

The next test has as its target T6, ELK3 (Homo sapiens, UniProt P41970 1-407).
T6 sequence: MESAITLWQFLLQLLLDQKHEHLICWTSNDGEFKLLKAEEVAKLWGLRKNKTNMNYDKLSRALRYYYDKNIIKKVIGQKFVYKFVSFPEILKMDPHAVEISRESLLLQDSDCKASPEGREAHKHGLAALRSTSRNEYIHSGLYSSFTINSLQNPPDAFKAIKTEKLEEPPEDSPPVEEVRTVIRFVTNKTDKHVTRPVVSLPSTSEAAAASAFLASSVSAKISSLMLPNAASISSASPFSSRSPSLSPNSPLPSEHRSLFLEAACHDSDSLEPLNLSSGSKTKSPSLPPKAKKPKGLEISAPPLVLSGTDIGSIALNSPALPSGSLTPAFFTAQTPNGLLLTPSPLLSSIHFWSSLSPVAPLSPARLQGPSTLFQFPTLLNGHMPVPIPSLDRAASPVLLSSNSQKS
The method in brief:
as §1

The next test has as its target T7, FEV (Homo sapiens, UniProt Q99581 1-238).
T7 sequence: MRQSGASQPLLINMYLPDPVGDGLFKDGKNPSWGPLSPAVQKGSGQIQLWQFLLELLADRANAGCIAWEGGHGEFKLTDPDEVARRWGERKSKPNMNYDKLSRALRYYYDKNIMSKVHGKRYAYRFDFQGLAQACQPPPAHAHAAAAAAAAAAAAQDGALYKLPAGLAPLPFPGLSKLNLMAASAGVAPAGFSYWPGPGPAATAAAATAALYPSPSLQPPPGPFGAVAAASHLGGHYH
The essentials:
as §1

A further test addresses ETV5 (Homo sapiens, UniProt P41161 1-510). The method in brief:
as §1

A further test has as its target T8, SPIC (Homo sapiens, UniProt Q8N5J4 1-248).
T8 sequence: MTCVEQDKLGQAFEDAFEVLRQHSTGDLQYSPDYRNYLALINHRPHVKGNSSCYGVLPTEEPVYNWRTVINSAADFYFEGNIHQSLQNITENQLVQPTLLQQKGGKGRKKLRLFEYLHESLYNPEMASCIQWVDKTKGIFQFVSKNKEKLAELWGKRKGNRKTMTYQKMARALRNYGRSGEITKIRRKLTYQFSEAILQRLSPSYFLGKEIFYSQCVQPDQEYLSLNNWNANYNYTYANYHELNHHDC
The method in brief: as §1

For a further test, the target named is ELF4 (Homo sapiens, UniProt Q99607 1-663). The essentials: as §1
Sequence of ELF4 (Q99607 whole entry): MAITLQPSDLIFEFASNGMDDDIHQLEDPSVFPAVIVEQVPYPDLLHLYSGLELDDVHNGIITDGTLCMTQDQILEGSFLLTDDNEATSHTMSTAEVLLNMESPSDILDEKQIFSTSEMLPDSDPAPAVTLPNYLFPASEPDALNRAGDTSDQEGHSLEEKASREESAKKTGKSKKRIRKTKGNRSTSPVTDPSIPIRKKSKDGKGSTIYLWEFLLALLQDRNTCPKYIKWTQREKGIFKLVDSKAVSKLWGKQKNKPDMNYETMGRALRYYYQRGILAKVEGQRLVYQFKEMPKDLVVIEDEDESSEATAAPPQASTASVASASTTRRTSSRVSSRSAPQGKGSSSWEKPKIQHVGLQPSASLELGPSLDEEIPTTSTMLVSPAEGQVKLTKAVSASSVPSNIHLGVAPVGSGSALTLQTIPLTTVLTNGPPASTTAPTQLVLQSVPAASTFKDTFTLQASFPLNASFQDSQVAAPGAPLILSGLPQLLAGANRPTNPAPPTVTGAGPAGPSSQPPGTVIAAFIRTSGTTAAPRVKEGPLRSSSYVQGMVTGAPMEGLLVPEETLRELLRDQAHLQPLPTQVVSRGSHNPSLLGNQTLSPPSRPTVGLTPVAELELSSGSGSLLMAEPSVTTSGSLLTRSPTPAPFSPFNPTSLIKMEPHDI
The next test addresses T9, ELK4 (Homo sapiens, UniProt P28324-2 1-405).
T9 sequence: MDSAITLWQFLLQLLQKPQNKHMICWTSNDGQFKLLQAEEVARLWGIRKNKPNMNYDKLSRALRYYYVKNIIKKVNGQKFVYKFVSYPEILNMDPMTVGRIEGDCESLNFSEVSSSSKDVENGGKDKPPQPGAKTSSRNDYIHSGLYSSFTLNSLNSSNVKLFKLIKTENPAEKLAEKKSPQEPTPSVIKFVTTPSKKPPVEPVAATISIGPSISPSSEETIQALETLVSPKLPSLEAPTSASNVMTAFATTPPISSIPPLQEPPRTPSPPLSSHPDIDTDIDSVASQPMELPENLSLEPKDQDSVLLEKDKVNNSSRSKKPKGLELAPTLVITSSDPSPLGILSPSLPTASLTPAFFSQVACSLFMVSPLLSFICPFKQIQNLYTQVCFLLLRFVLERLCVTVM
The method in brief:
as §1

A further test deals with T10, ETV2 (Homo sapiens, UniProt O00321 1-342).
T10 sequence: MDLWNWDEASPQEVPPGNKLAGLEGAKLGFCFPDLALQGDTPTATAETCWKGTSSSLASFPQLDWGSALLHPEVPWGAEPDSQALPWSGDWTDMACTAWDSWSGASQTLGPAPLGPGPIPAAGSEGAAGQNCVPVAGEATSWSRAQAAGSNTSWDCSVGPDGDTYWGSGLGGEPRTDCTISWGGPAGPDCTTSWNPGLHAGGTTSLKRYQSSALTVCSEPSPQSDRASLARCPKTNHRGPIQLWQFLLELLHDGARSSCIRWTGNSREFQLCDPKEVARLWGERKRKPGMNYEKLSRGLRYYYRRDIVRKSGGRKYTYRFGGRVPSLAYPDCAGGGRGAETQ
The essentials: as §1

The target of another test is T11, ELF3 (Homo sapiens, UniProt P78545 1-371).
T11 sequence: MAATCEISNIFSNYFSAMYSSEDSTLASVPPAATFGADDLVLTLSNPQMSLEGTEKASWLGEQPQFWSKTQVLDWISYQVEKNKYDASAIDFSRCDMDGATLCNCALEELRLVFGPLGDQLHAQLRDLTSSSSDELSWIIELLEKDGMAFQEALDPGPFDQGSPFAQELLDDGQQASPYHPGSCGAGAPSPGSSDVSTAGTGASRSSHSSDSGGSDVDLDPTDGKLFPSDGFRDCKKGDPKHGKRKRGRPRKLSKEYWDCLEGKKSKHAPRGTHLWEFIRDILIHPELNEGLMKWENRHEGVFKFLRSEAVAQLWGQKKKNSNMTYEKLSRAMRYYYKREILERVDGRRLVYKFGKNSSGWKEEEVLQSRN
The method in brief:
as §1

The target in the next test is CRX (Homo sapiens, UniProt O43186 1-299). The essentials: as §1
Sequence of CRX (O43186 whole entry): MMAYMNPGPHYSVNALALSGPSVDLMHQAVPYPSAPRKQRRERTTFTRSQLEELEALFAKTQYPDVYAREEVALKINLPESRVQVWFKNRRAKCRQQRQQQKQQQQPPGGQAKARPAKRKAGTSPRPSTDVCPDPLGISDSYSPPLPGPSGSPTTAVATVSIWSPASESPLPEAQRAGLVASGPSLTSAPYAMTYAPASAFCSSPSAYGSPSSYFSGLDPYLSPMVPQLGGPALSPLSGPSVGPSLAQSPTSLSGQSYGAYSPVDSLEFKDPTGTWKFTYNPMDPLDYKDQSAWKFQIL
The next test concerns the target ETV1 (Homo sapiens, UniProt P50549 1-477). The method in brief:
as §1

Sequence of ETV5 (P41161 whole entry): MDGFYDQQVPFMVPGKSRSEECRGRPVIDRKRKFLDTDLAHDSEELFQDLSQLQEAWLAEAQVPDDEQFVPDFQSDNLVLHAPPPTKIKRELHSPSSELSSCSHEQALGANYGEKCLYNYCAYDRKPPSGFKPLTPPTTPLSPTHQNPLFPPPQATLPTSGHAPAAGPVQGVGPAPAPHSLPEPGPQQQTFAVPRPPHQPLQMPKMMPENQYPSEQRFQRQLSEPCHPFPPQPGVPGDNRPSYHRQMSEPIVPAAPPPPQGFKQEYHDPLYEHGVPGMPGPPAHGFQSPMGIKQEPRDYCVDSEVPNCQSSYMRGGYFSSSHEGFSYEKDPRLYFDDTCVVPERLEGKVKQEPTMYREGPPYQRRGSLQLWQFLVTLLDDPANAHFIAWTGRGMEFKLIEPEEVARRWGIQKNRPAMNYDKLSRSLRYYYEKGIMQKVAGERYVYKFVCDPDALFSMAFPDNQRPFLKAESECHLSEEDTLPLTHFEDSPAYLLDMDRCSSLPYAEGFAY
Sequence of ELF1 (P32519 whole entry): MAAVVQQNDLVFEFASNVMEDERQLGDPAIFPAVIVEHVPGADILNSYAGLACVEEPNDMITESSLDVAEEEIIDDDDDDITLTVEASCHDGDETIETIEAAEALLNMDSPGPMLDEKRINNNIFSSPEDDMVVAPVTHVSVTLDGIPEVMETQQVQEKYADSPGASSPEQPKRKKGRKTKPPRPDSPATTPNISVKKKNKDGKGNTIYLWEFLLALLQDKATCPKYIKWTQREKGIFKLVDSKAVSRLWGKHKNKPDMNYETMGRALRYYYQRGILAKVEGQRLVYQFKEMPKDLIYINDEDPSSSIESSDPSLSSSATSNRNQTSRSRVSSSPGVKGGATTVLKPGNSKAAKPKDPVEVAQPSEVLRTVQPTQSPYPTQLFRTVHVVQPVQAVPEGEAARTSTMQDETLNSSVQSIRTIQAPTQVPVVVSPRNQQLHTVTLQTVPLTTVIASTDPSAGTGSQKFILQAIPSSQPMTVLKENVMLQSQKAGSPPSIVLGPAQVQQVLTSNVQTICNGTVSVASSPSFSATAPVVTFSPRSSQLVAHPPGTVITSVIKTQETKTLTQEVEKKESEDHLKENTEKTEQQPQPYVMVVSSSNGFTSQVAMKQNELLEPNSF
Sequence of SPIB (Q01892 whole entry): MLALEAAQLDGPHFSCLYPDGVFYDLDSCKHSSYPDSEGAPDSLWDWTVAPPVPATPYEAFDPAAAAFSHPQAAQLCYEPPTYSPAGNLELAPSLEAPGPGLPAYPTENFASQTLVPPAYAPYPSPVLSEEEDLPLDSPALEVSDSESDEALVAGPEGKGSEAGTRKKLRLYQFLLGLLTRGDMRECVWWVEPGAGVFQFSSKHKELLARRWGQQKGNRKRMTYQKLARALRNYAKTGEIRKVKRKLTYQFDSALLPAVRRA
Sequence of ETV1 (P50549 whole entry): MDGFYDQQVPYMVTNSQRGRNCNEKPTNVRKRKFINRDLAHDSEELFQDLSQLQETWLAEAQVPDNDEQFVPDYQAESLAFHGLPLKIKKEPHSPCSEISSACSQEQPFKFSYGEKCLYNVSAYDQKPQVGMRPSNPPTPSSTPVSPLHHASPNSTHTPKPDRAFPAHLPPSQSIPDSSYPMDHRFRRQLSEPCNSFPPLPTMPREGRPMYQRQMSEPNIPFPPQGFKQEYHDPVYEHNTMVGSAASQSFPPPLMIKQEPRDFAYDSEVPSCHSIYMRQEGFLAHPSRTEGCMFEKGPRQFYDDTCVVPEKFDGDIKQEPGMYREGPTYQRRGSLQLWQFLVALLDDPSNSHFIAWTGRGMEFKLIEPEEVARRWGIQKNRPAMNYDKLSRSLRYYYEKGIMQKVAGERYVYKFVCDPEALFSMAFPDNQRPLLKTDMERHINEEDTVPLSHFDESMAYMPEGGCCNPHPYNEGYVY

As for AACGGC, the binding signal with FLI1 was 1.08 fold enrichment (6-mer frequency, TF over GST control); in the test with ELK1 it was 1.13 fold enrichment (6-mer frequency, TF over GST control); with GABPA, 1.25 fold enrichment (6-mer frequency, TF over GST control); in the test with ERG, 1.18 fold enrichment (6-mer frequency, TF over GST control); in the test with ELF1 it was 1.16 fold enrichment (6-mer frequency, TF over GST control); with EHF, 1.25 fold enrichment (6-mer frequency, TF over GST control). Also, the binding signal with SPI1 was 1.2 fold enrichment (6-mer frequency, TF over GST control); with SPIB, 1.24 fold enrichment (6-mer frequency, TF over GST control); with ELK3, 1.06 fold enrichment (6-mer frequency, TF over GST control); with FEV, 1.17 fold enrichment (6-mer frequency, TF over GST control); in the test with ETV5, 1.29 fold enrichment (6-mer frequency, TF over GST control); with SPIC it was 1.12 fold enrichment (6-mer frequency, TF over GST control). The binding signal in the test with ELF4 was 1.24 fold enrichment (6-mer frequency, TF over GST control); with ELK4, 1.24 fold enrichment (6-mer frequency, TF over GST control); with ETV2, 1.21 fold enrichment (6-mer frequency, TF over GST control); in the test with ELF3, 1.12 fold enrichment (6-mer frequency, TF over GST control); in the test with CRX, 1.11 fold enrichment (6-mer frequency, TF over GST control); with ETV1, 1.17 fold enrichment (6-mer frequency, TF over GST control).
For the sequence GCGTCC, the binding signal was 1.26 fold enrichment (6-mer frequency, TF over GST control) with FLI1; 1.27 fold enrichment (6-mer frequency, TF over GST control) with ELK1; 1.27 fold enrichment (6-mer frequency, TF over GST control) with GABPA; 1.28 fold enrichment (6-mer frequency, TF over GST control) in the test with ERG; 1.26 fold enrichment (6-mer frequency, TF over GST control) with ELF1; 1.22 fold enrichment (6-mer frequency, TF over GST control) with EHF. Besides, the binding signal in the test with SPI1 was 1.23 fold enrichment (6-mer frequency, TF over GST control); with SPIB, 1.3 fold enrichment (6-mer frequency, TF over GST control); with ELK3 it was 1.29 fold enrichment (6-mer frequency, TF over GST control); in the test with FEV, 1.36 fold enrichment (6-mer frequency, TF over GST control); with ETV5, 1.16 fold enrichment (6-mer frequency, TF over GST control); with SPIC it was 1.23 fold enrichment (6-mer frequency, TF over GST control). The binding signal in the test with ELF4 is 1.2 fold enrichment (6-mer frequency, TF over GST control); with ELK4, 1.25 fold enrichment (6-mer frequency, TF over GST control); with ETV2, 1.08 fold enrichment (6-mer frequency, TF over GST control); with ELF3, 1.37 fold enrichment (6-mer frequency, TF over GST control); with ETV1, 1.26 fold enrichment (6-mer frequency, TF over GST control).
